Data on 14 sequences can be found in PMC8384837, “Expanding the binding specificity for RNA recognition by a PUF domain”.

Common to all, as to experiment: yeast three-hybrid, YBZ-1, SC-Leu-His + 0.5 mM 3-AT, 4 days
Holding throughout (settings): tags: N-Gal4 AD-HA kept; label: inside an RPR1-promoter hybrid RNA with tandem MS2 sites; ssRNA

The target in one experiment is PUM1 PUF domain R5-RDR (Homo sapiens, UniProt Q14671 828-1176, C1007R;R1008D;Q1011R). A digest of the protocol:
(§1)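 Pumilio-1 PUF domain libraries, randomized at the three base-contacting residues of each repeat, were co-expressed with matching RNA elements from a centromeric plasmid in strain YBZ-1, which carries a LexA–MS2 coat fusion and a HIS3 reporter. Transformants grew for four days on SC-Leu (input) or on SC-Leu-His + 0.5 mM 3-AT (selection), and the repeat regions were PCR-amplified and Illumina-sequenced. The interaction score is the log change in variant frequency from input to selection. That logarithm is base 2, with a pseudocount of 1 where a variant was absent.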

The target in another experiment is PUM1 PUF domain R5-QCH (Homo sapiens, UniProt Q14671 828-1176, C1007Q;R1008C;Q1011H). A digest of the protocol: as §1
For a further experiment, the target named is PUM1 PUF domain R7-KWR (Homo sapiens, UniProt Q14671 828-1176, S1079K;N1080W;E1083R). A digest of the protocol: as §1
Another experiment deals with PUM1 PUF domain R5-QAK (Homo sapiens, UniProt Q14671 828-1176, C1007Q;R1008A;Q1011K). A digest of the protocol:
as §1

Another experiment has as its target PUM1 PUF domain R5-LNR (Homo sapiens, UniProt Q14671 828-1176, C1007L;R1008N;Q1011R). A digest of the protocol: as §1
The target of a further experiment is PUM1 PUF domain R5-RFM (Homo sapiens, UniProt Q14671 828-1176, C1007R;R1008F;Q1011M). A digest of the protocol:
as §1

In another experiment the target is PUM1 PUF domain R5-KCV (Homo sapiens, UniProt Q14671 828-1176, C1007K;R1008C;Q1011V). A digest of the protocol:
as §1

The next experiment deals with PUM1 PUF domain R3-LWG (Homo sapiens, UniProt Q14671 828-1176, C935L;R936W;Q939G). A digest of the protocol: as §1
Another experiment concerns the target PUM1 PUF domain R4-TPC (Homo sapiens, UniProt Q14671 828-1176, N971T;H972P;Q975C). A digest of the protocol: as §1
Another experiment has as its target PUM1 PUF domain R2-RRG (Homo sapiens, UniProt Q14671 828-1176, N899R;Y900R;Q903G). A digest of the protocol:
as §1

For a further experiment, the target named is PUM1 PUF domain R7-LWG (Homo sapiens, UniProt Q14671 828-1176, S1079L;N1080W;E1083G). A digest of the protocol:
as §1

A further experiment concerns the target PUM1 PUF domain R5-KRW (Homo sapiens, UniProt Q14671 828-1176, C1007K;Q1011W). A digest of the protocol:
as §1

The next experiment concerns the target PUM1 PUF domain R8-PKR (Homo sapiens, UniProt Q14671 828-1176, N1122P;Y1123K;Q1126R). A digest of the protocol: as §1
For a further experiment, the target named is PUM1 PUF domain R8-GWR (Homo sapiens, UniProt Q14671 828-1176, N1122G;Y1123W;Q1126R). A digest of the protocol:
as §1

The next experiment addresses PUM1 PUF domain R5-IHE (Homo sapiens, UniProt Q14671 828-1176, C1007I;R1008H;Q1011E). A digest of the protocol:
as §1

For a further experiment, the target named is PUM1 PUF domain R3-GYW (Homo sapiens, UniProt Q14671 828-1176, C935G;R936Y;Q939W). A digest of the protocol:
as §1

For the next experiment, the target named is PUM1 PUF domain R7-QNE (Homo sapiens, UniProt Q14671 828-1176, S1079Q). A digest of the protocol: as §1
The next experiment deals with PUM1 PUF domain R3-TRG (Homo sapiens, UniProt Q14671 828-1176, C935T;Q939G). A digest of the protocol:
as §1

A further experiment has as its target T1, PUM1 PUF domain R6-VYQ (Homo sapiens, UniProt Q14671 828-1176, N1043V).
T1 sequence: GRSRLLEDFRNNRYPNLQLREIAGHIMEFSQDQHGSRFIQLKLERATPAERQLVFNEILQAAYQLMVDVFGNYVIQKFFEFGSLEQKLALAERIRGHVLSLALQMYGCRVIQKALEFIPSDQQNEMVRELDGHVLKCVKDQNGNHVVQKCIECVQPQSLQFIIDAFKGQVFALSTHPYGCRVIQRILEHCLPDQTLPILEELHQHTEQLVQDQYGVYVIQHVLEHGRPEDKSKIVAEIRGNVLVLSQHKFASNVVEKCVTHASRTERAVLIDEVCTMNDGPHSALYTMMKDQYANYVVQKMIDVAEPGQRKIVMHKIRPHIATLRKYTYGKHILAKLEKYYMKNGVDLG
A digest of the protocol: as §1

For another experiment, the target named is PUM1 PUF domain R1-ERV (Homo sapiens, UniProt Q14671 828-1176, S863E;Q867V). A digest of the protocol: as §1

“GGCUAGAACUAGUGGAUCCCCCGGCGCCCGGCGGCUCGAGCCCGGGUAAGUGUGAAUAGUCUGCAUGCCGCCGGGCGCCAUGCCUGCAGGUCGACUCUAGAAAACAUG”: the binding signal in the experiment with PUM1 PUF domain R5-RDR was 2.62 log2 enrichment (interaction score); in the experiment with PUM1 PUF domain R5-QCH, 3.31 log2 enrichment (interaction score).
“GGCUAGAACUAGUGGAUCCCCCGGCGCCCGGCGGCUCGAGCCCGGGUAAGUAUAAAUAGUCUGCAUGCCGCCGGGCGCCAUGCCUGCAGGUCGACUCUAGAAAACAUG”: in the experiment with PUM1 PUF domain R7-KWR, the binding signal is 2.7 log2 enrichment (interaction score).
For the sequence “GGCUAGAACUAGUGGAUCCCCCGGCGCCCGGCGGCUCGAGCCCGGGUAAGUGUUAAUAGUCUGCAUGCCGCCGGGCGCCAUGCCUGCAGGUCGACUCUAGAAAACAUG”, the binding signal with PUM1 PUF domain R5-QAK is 3.34 log2 enrichment (interaction score); with PUM1 PUF domain R5-LNR it was 4.82 log2 enrichment (interaction score); with PUM1 PUF domain R5-RFM, 4.36 log2 enrichment (interaction score); in the experiment with PUM1 PUF domain R5-KCV, 1.51 log2 enrichment (interaction score).
As to “GGCUAGAACUAGUGGAUCCCCCGGCGCCCGGCGGCUCGAGCCCGGGUAAGUGUAAGUAGUCUGCAUGCCGCCGGGCGCCAUGCCUGCAGGUCGACUCUAGAAAACAUG”, the binding signal with PUM1 PUF domain R3-LWG is 6.06 log2 enrichment (interaction score).
On to “GGCUAGAACUAGUGGAUCCCCCGGCGCCCGGCGGCUCGAGCCCGGGUAAGUGUACAUAGUCUGCAUGCCGCCGGGCGCCAUGCCUGCAGGUCGACUCUAGAAAACAUG”, for which the binding signal with PUM1 PUF domain R4-TPC was 5.9 log2 enrichment (interaction score).
On to “GGCUAGAACUAGUGGAUCCCCCGGCGCCCGGCGGCUCGAGCCCGGGUAAGUGUAAAGAGUCUGCAUGCCGCCGGGCGCCAUGCCUGCAGGUCGACUCUAGAAAACAUG”, for which the binding signal in the experiment with PUM1 PUF domain R2-RRG was 2.19 log2 enrichment (interaction score).
In the case of “GGCUAGAACUAGUGGAUCCCCCGGCGCCCGGCGGCUCGAGCCCGGGUAAGUCUAAAUAGUCUGCAUGCCGCCGGGCGCCAUGCCUGCAGGUCGACUCUAGAAAACAUG”, the binding signal was 2.65 log2 enrichment (interaction score) in the experiment with PUM1 PUF domain R7-LWG and 5.09 log2 enrichment (interaction score) with PUM1 PUF domain R7-KWR.
With “GGCUAGAACUAGUGGAUCCCCCGGCGCCCGGCGGCUCGAGCCCGGGUAAGUGUCAAUAGUCUGCAUGCCGCCGGGCGCCAUGCCUGCAGGUCGACUCUAGAAAACAUG”, the results for the binding signal with PUM1 PUF domain R5-RDR, in the experiment with PUM1 PUF domain R5-KRW and in the experiment with PUM1 PUF domain R5-KCV were 3.41 log2 enrichment (interaction score), 2.58 log2 enrichment (interaction score) and 2.63 log2 enrichment (interaction score), respectively.
For “GGCUAGAACUAGUGGAUCCCCCGGCGCCCGGCGGCUCGAGCCCGGGUAAGUGUAAAUAGUCUGCAUGCCGCCGGGCGCCAUGCCUGCAGGUCGACUCUAGAAAACAUG”, the binding signal with PUM1 PUF domain R8-PKR was 2.74 log2 enrichment (interaction score); in the experiment with PUM1 PUF domain R8-GWR, 5.13 log2 enrichment (interaction score); with PUM1 PUF domain R5-LNR, 1.95 log2 enrichment (interaction score); in the experiment with PUM1 PUF domain R5-IHE, 3.04 log2 enrichment (interaction score); with PUM1 PUF domain R3-LWG it was 2.39 log2 enrichment (interaction score); in the experiment with PUM1 PUF domain R3-GYW, 5.68 log2 enrichment (interaction score). Besides, the binding signal with PUM1 PUF domain R7-QNE was 4.09 log2 enrichment (interaction score); with PUM1 PUF domain R3-TRG, 3.15 log2 enrichment (interaction score); with PUM1 PUF domain R6-VYQ, 4.06 log2 enrichment (interaction score); in the experiment with PUM1 PUF domain R4-TPC, 4.17 log2 enrichment (interaction score); with PUM1 PUF domain R5-RFM, 1.2 log2 enrichment (interaction score).
Turning to “GGCUAGAACUAGUGGAUCCCCCGGCGCCCGGCGGCUCGAGCCCGGGUAAGCGUAAAUAGUCUGCAUGCCGCCGGGCGCCAUGCCUGCAGGUCGACUCUAGAAAACAUG”, the binding signal is 3.72 log2 enrichment (interaction score) in the experiment with PUM1 PUF domain R8-PKR and 5.66 log2 enrichment (interaction score) with PUM1 PUF domain R8-GWR.
Regarding “GGCUAGAACUAGUGGAUCCCCCGGCGCCCGGCGGCUCGAGCCCGGGUAAGUGUAAUUAGUCUGCAUGCCGCCGGGCGCCAUGCCUGCAGGUCGACUCUAGAAAACAUG”, the results for the binding signal with PUM1 PUF domain R3-LWG and with PUM1 PUF domain R3-GYW were 3.8 log2 enrichment (interaction score) and 2.62 log2 enrichment (interaction score), respectively.
As to “GGCUAGAACUAGUGGAUCCCCCGGCGCCCGGCGGCUCGAGCCCGGGUAAGUUUAAAUAGUCUGCAUGCCGCCGGGCGCCAUGCCUGCAGGUCGACUCUAGAAAACAUG”, the binding signal with PUM1 PUF domain R7-LWG is 5.68 log2 enrichment (interaction score).
As for “GGCUAGAACUAGUGGAUCCCCCGGCGCCCGGCGGCUCGAGCCCGGGUAAGUGUAUAUAGUCUGCAUGCCGCCGGGCGCCAUGCCUGCAGGUCGACUCUAGAAAACAUG”, the binding signal with PUM1 PUF domain R4-TPC was 5.59 log2 enrichment (interaction score).
For “GGCUAGAACUAGUGGAUCCCCCGGCGCCCGGCGGCUCGAGCCCGGGUAAGUGUAAAUCGUCUGCAUGCCGCCGGGCGCCAUGCCUGCAGGUCGACUCUAGAAAACAUG”, the binding signal with PUM1 PUF domain R1-ERV is 5.04 log2 enrichment (interaction score).
